Activity calls are given as the source filed them. Calls follow the shape of the dose curve; as a rule, active = well fitted curve in the direction sought with a large enough effect; inconclusive = small, poorly fitted or top-dose-only effect, or effect the other way, or another doubt; inactive = no such curve, though single readings can be large or run the other way.

38 compounds from PubChem BioAssay (NCATS) can be followed below.

A short description of the test: Inducers of the Endoplasmic Reticulum Stress Response (ERSR) in human glioma: Validation (AID 504836). Also: 0% is about no effect. Conditions: human glioma cells, ER stress response reporter; series mostly up to 38.3 µM; activation: at the top concentration. Put shortly:
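Stably transfected U87-MG glioma cells carrying a GRP78-based luciferase sensor; 16 h compound incubation. Luminescence end-point read 10 min after Bright-Glo addition at room temperature.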
In the case of `COCC(=O)O[C@]1(CCN(C)CCCc2nc3ccccc3[nH]2)CCc2cc(F)ccc2[C@@H]1C(C)C`, the “activation” value is -6.25% (inactive).
Then `CCn1ccnc1CC1COc2ccccc2O1` (stereo not drawn), with 1.15% (inactive).
Under `CN1CCC(=C2c3ccccc3CC(=O)c3sccc32)CC1` stands -2.48% (inactive); under `N[C@@H](Cc1c[nH]c2ccc(O)cc12)C(=O)O`, -2.05% (inactive).
Take `CC(=O)[C@@]1(O)CC[C@H]2[C@@H]3CCC4=CC(=O)CC[C@]4(C)[C@H]3CC[C@@]21C`: the “activation” value was -0.676% (inactive).
Then `OCCN1CCN(CCCN2c3ccccc3C=Cc3ccccc32)CC1`, with 0.534% (inactive); and `CC(C)(C)c1ccc(C(=O)CCCN2CCC(OC(c3ccccc3)c3ccccc3)CC2)cc1`, with 0.602% (inactive); and `COc1ccccc1N1CCN(CC(O)COc2cccc3ccccc23)CC1` (stereo not drawn), with -1.88% (inactive).
Under `CCCCNc1c(C(=O)OCC)c(C)nc2c1cnn2CC` stands -1.43% (inactive); under `Nc1c2c(nc3ccccc13)CCCC2O` (stereo not drawn), -3.06% (inactive); under `C[C@]12CCC(=O)C=C1CC[C@@H]1[C@@H]2[C@@H](O)C[C@@]2(C)[C@H]1CC[C@]2(O)C(=O)CO`, -1.54% (inactive).
In the case of `CN1Cc2c(N)cccc2C(c2ccccc2)C1` (stereo not drawn), the “activation” value is -6.09% (inactive).
Then `CCc1cccc(N(C)C(N)=Nc2cccc3ccccc23)c1`, with -4.82% (inactive); and `CN(C)CCOC(c1ccccc1)c1ccccc1`, with -2.54% (inactive).
Under `CC1=C(CC(=O)O)c2cc(F)ccc2/C1=C\c1ccc(S(C)(=O)=O)cc1` stands -2.22% (inactive); under `C=Cc1c(C)c2cc3[nH]c(cc4nc(cc5nc(cc1[nH]2)C(C)=C5CCC(=O)O)C(CCC(=O)O)=C4C)c(C)c3C=C`, -1.14% (inactive); under `CNCCC(Oc1ccccc1OC)c1ccccc1` (stereo not drawn), -2.3% (inactive).
Under `O=C1N(c2ccccc2)c2ccccc2C1(Cc1ccncc1)Cc1ccncc1` stands -1.14% (inactive).
As to `CC(N)C(=O)OC(C)(C)Cc1ccc(Cl)cc1` (stereo not drawn), the “activation” value is -1.5% (inactive).
Under `COc1ccc2c(c1)c(CC(=O)O)c(C)n2C(=O)c1ccc(Cl)cc1` stands -3.01% (inactive); under `NC(N)=NC(=O)c1nc(Cl)c(N)nc1N`, 1% (inactive); under `OCc1cc(C(O)CNCCCCCCOCCCCc2ccccc2)ccc1O` (stereo not drawn), -2.89% (inactive).
Then `NCCc1cnc[nH]1`, with 0.566% (inactive); and `CCNC(=O)N1CCN(CCCC(c2ccc(F)cc2)c2ccc(F)cc2)CC1`, with 2.1% (inactive); and `COc1ccc(CCN(C)CCCC(C#N)(c2cc(OC)c(OC)c(OC)c2)C(C)C)cc1OC` (stereo not drawn), with -2.42% (inactive).
Then `CCN(CC)CCCC(C)Nc1c2ccc(Cl)cc2nc2ccc(OC)cc12` (stereo not drawn), with 4.86% (inactive); and `CCCCCN(CCCCC)C(=O)C(CCC(=O)O)NC(=O)c1ccc(Cl)c(Cl)c1` (stereo not drawn), with -2.79% (inactive); and `C[N+](C)(C)CCOC(=O)CCC(=O)OCC[N+](C)(C)C`, with -3.18% (inactive).
In the case of `O=C(CCCN1CCC(O)(c2cccc(C(F)(F)F)c2)CC1)c1ccc(F)cc1`, the “activation” value is -2.64% (inactive).
For the compound `CCN(CC)CC(=O)Nc1c(C)cccc1C`, the “activation” value is -0.804% (inactive).
Then `CCCn1cnc2c1c(=O)n(CCCCC(C)=O)c(=O)n2C`, with -1.37% (inactive); and `CCc1cccc2c3c([nH]c12)C(CC)(CC(=O)O)OCC3` (stereo not drawn), with -5.32% (inactive).
Under `CCCC(C(=O)OCCN(CC)CC)(c1ccccc1)c1ccccc1` stands -1.67% (inactive).
Consider `Cc1ccc(C(=O)Nc2ccc(S(=O)(=O)O)c3cc(S(=O)(=O)O)cc(S(=O)(=O)O)c23)cc1NC(=O)c1cccc(NC(=O)Nc2cccc(C(=O)Nc3cc(C(=O)Nc4ccc(S(=O)(=O)O)c5cc(S(=O)(=O)O)cc(S(=O)(=O)O)c45)ccc3C)c2)c1`, for which the “activation” value is -4.46% (inactive).
Take `CN1CCN(C2Cc3ccccc3Sc3ccc(Cl)cc32)CC1` (stereo not drawn): the “activation” value is 2.32% (inactive).
Regarding `CN(C)CCCN1c2ccccc2Sc2ccc(C(F)(F)F)cc21`, the “activation” value is -0.601% (inactive).
Then `Fc1ccc(C(c2ccc(F)cc2)N2CCN(C/C=C/c3ccccc3)CC2)cc1`, with -3.22% (inactive).
Then `Nc1ccn([C@H]2CC[C@@H](CO)O2)c(=O)n1`, with -1.79% (inactive).
